Screening data deposited in PubChem by National Center for Advancing Translational Sciences (NCATS).
PI5P4Ka inh: blocks human PI5P4K alpha kinase activity; P48426; PI5P4Kalpha enzyme, ADP-Glo luminescence, 60 min; hits give low values; max response, %; 1.2% of 330,000 active; AID 652105; active = max response of -50% or lower; inconclusive = between -30% and -50%; inactive = -30% or higher; note: value at the top dose of about 77 µM; % is set by controls: 0 for no effect and ±100 for the full control effect
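ADP-Glo luminescence end-point after a 60 min room-temperature kinase reaction. PI5P4Kalpha and substrate in HEPES pH 7.4 buffer with EGTA, 0.1% CHAPS and 5% DMSO; ATP at 5 microM final.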
POLB inh: DNA polymerase beta (human) inhibition; Potency, µM (highest dose often 114 µM), inactives show top-dose activity change, negative = inhibition, hits mostly inhibitors; AID 485314; P06746; 1.3% of 340,000 active; Pol beta primer extension/strand displacement, fluorescence kinetic; note: potency is the fitted concentration of half-maximal effect; % is set by controls: 0 for no effect and ±100 for the full control effect
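Reaction started by 50 nM substrate onto compound-treated Pol beta (10 nM, 15 min preincubation, room temperature); plates read at 0 min and 10 min. Normalized concentration-effect data fitted by four-parameter Hill equation.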
WRN helicase inh: inhibitors of human WRN helicase. 0.46% of 360,000 active. Potency, µM (top dose mostly 114 µM), for the others: at the top dose activity change, negative = inhibition, usual class: inhibitors. AID 651768. Q14191. WRN helicase unwinding, fluorescent forked duplex, kinetic; note: potency is the fitted concentration of half-maximal effect; % is set by controls: 0 for no effect and ±100 for the full control effect; nearly all actives have a fitted effect of over 55% in size
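Primary qHTS, 1536-well format. 20 nM WRN + compound, 15 min RT; start with 100 nM forked fluorophore/quencher duplex, 2 mM ATP (final); kinetic read ex 525/em 598 nm.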
Pol kappa inh: inhibitors of human DNA polymerase kappa; Q9UBT6; purified Pol kappa, fluorescent DNA synthesis assay, 10 min; Potency, µM (top dose mostly 107 µM), inactives show at the highest dose activity, negative = inhibition, actives largely listed as inhibitors; 0.53% of 400,000 active; AID 588579; note: potency is the fitted concentration of half-maximal effect; % is set by controls: 0 for no effect and ±100 for the full control effect
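First, compounds were pin-transferred onto 10 nM Pol kappa. After 15 min at room temperature, substrate was added to 50 nM final. Fluorescence was then measured kinetically at 0 and 10 min.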
Pol iota inh: blocks human DNA polymerase iota activity; Q9UNA4; Pol iota fluorescent replication assay, 10 min; Potency, µM (series often up to 115 µM), for the others: top-dose activity, negative = inhibition, hits mostly inhibitors; 1% of 390,000 active; AID 588590; note: potency is the fitted concentration of half-maximal effect
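Pol iota at 10 nM preincubated 15 min with compounds at room temperature; reaction started with fluorescent substrate, 50 nM final. Fluorescence read kinetically at 0 and 10 min; buffer-only wells as negative control.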
Pol eta inh: blocks human DNA polymerase eta activity; Q9Y253; recombinant Pol eta, fluorescent DNA replication assay; Potency, µM (series often up to 114 µM), for inactives: top-dose activity change, negative = inhibition, usual class: inhibitors; 1.2% of 390,000 active; AID 588591; note: potency is the fitted concentration of half-maximal effect; % is set by controls: 0 for no effect and ±100 for the full control effect
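Fluorescent replication assay: 50 nM final substrate added after a 15 min room-temperature compound preincubation with 10 nM enzyme. Signal taken at 0 min and again at 10 min.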
* hit, by the source's call; ? = inconclusive; . = not tested or not shown; ! = a repeat was not active; [ ] = remark or other dose. Compounds with a hit are over-represented: about 2.8% of the library has one in this group of screens. Unless noted, calls come from the whole dose curve; as a rule, active = well fitted curve in the direction sought with a large enough effect; inconclusive = small, poorly fitted or top-dose-only effect, or another doubt; inactive = no such curve, though single readings can be large; an effect the other way counts as inactive or inconclusive.

SMILES	PI5P4Ka inh	POLB inh	WRN helicase inh	Pol kappa inh	Pol iota inh	Pol eta inh
COc1ccc(NC(=O)C2=CC(c3cccs3)=NS(=O)(=O)N2C)cc1	5	32µM*!	-3%	5%	19%	-4%
c1cn(-c2cc(-c3ccc4c(c3)OCO4)ncn2)cn1	.	.	.	25µM*	.	.
CCN1CCCC1CNC(=O)c1cc2c(-c3cccc(OC)c3)nn(C)c2s1 (stereo not drawn)	0	-9%	59%	9%	-5%	18%
CCOC(=O)C(=CNNc1cccc(Cl)c1)C(=O)OCC	9	-3%	50µM*	-15%	102%	-3%
COc1ccc(NC2CCCN(C(=O)c3cccc(C)n3)C2)cc1OC (stereo not drawn)	1	3%	-4%[11.6 µM]	?	50µM*	-2%
CC(C)CCNC(=O)C1CCN(S(=O)(=O)c2ccc3c(c2)CC(C)N3C(=O)C2CCC2)CC1 (stereo not drawn)	4	56µM*	-6%	3%	-2%	-10%
c1ccc(N=c2nc(-c3ccccc3)n(-c3ccccc3)s2)cc1	.	.	.	-3%	-16%	.
CCOc1cc(C(=O)Nc2ccc3c(c2)n(C)c(=O)c(=O)n3C)cc(OCC)c1OCC	.	3%	.	16%	26%	13%
CCOC(=O)c1c(N)n(-c2ccc(N)cc2)c2nc3ccccc3nc12	-18	?	-7%	2%[60.1 µM]	79µM*	-7%
COc1cc(/C=C2/C(=O)N(c3ccc([N+](=O)[O-])cc3)N=C2N2CCOCC2)ccc1O	-14	-10%	2%	-9%	0.89µM*	?
CC(C)C(=O)N1CCN(CCN2C(=O)c3cccc4cccc(c34)C2=O)CC1	13	89µM*	5%	4%[60.1 µM]	13%	-22%
COC(=O)c1ccc(CCc2cc(O)ccc2O)cc1	?	.	56µM*	-5%	16%	-5%
COc1cccc(CN2C(=NC(=O)C3CC3)SC3CS(=O)(=O)CC32)c1 (stereo not drawn)	-1	31%	3%	1%	14%	11%
CC/C(C)=N/Nc1nc2c(c(=O)[nH]c(=O)n2C)n1CCc1ccccc1	?	-17%	-8%	-6%	59%	-7%
CC1=CC(C)(C)NC(=S)N1c1ccccc1C	-4	0%	2%	-10%	55%	-16%
O=C1NC(=S)S/C1=C\c1coc2ccc(O)cc2c1=O	-100*	?	?	-20%	?	50µM*
Cc1cccc(N=C2CSC(=O)N2)c1	2	2%	2%	-1%	135%	1%
COC(=O)CN1C(=O)CSc2ccc(S(=O)(=O)Nc3ccccc3)cc21	.	0%	.	-18%	16%	-7%
COc1ccccc1/C=C/C=N/NC(=O)c1cc(-c2ccco2)[nH]n1	-72*	25µM*	-22%	?	?	?
C=C(C)COc1ccc2oc(C)c(C(=O)OCCOC)c2c1	.	15%	4%	-2%	89µM*	1%
O=C(c1ccc(COc2c(F)c(F)c(F)c(F)c2F)o1)N1CCN(Cc2ccc3c(c2)OCO3)CC1	4	45µM*	-23%	?	?	?
CCN1/C(=C/c2ccc3cc(C)ccc3[n+]2CC)Sc2ccc3sccc3c21	-13	.	-22%	-13%	4%	?
O=C(N/N=C/C=C/c1ccco1)c1ccccc1Cl	?	1%	-5%[11.6 µM]	79µM*	?	-5%
COc1ccc(-n2c(=O)c3c4c(sc3n(Cc3cc(=O)n5c(C)cccc5n3)c2=O)CCC4)c(OC)c1	.	-20%	.	-11%	79µM*	?
O=C1c2ccccc2-c2cc([N+](=O)[O-])c([N+](=O)[O-])cc21	.	.	.	0%	2.2µM*	.
SMILES	PI5P4Ka inh	POLB inh	WRN helicase inh	Pol kappa inh	Pol iota inh	Pol eta inh
Oc1c(CN2CCOCC2)cc(CN2CCOCC2)c(O)c1O	-23	.	22µM*	?	?	?
O=C(C[C@H]1C[C@@H]2c3cc(NC(=O)c4cccnc4)ccc3O[C@@H]2[C@H](CO)O1)NCc1ccncc1	-5	.	5%	.	.	-2%
COC(=O)/C=C/c1ccc2c(c1)OCO2	-1	21%	-4%	-6%	10%	-12%
O=C(c1ccco1)N1CCc2ccccc21	3	1%	-4%	0%	18%	2%
O=C(c1ccc(CSc2nc3ccncc3n2Cc2cccc(F)c2)cc1)N1CCCCC1	.	0%	.	-11%	8%	0%
Cc1ccc(/C=C2\SC(N3CCCC3)=NC2=O)cc1	.	-24%	.	.	.	.
COc1cccc(Nc2ncccc2C(=O)NCc2ccccc2)c1	-11	89µM*	-12%	-17%	6%	?
CCOc1ccc(-n2c(=O)c3ccccc3c3ccccc3c2=O)cc1	13	-4%	?	-13%	42%	-8%
CC(C)[C@H](NS(=O)(=O)c1ccc(Cl)cc1)C(=O)OCC(=O)c1c(N)n(C)c(=O)n(C)c1=O	-6	.	3%	5%	18%	-21%
CC(=O)c1ccc(NC(=O)CSc2nnc(-c3ccco3)c(-c3ccco3)n2)cc1	-64*	20µM*	32µM*	14µM*	?	22µM*
